In PubChem BioAssay (NCI):
About 83,000 compounds went through this panel and 20% of them were active in at least one assay; those are over-represented in the sample as a whole.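 Percent growth is the endpoint: 0 to 100 indicates growth inhibition (40 means 60% inhibition), 0 means no net growth, and negative values indicate cell death.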 Activity calls are given as the source filed them. Rule for the calls: active = growth percent below 10; inactive = the rest.

Assays:
Test in all cases: NCI-60 one-dose screen, 48 h (100 = growth as untreated, 0 = no growth, -100 = all killed)
Details in all cases: 10 µM unless noted
RPMI-8226 leukemia = system: RPMI-8226 leukemia
OVCAR-8 ovarian = system: OVCAR-8 ovarian
OVCAR-5 ovarian = system: OVCAR-5 ovarian
OVCAR-4 ovarian = system: OVCAR-4 ovarian
HS 578T breast = system: HS 578T breast
NCI/ADR-RES ovarian = system: NCI/ADR-RES ovarian
T-47D breast = system: T-47D breast
SK-OV-3 ovarian = system: SK-OV-3 ovarian
IGROV1 ovarian = system: IGROV1 ovarian
OVCAR-3 ovarian = system: OVCAR-3 ovarian

Measured: growth

COc1cc(C2CC(c3ccc(Nc4nc(NCCO)nc(N5CCOCC5)n4)cc3)=NN2c2cc(Cl)cc(Cl)c2)cc(OC)c1OC (stereo not given)
inactive: RPMI-8226 leukemia 33.4% | OVCAR-8 ovarian 48.8% | OVCAR-5 ovarian 74.4% | OVCAR-4 ovarian 57.2% | HS 578T breast 22.6% | NCI/ADR-RES ovarian 48.8% | T-47D breast 41.4%

O=C(Nc1ccc(F)c(Cl)c1)Nc1ccc(Cl)c(Cl)c1
inactive: RPMI-8226 leukemia 65.8% | OVCAR-8 ovarian 92.4% | OVCAR-5 ovarian 114% | SK-OV-3 ovarian 84.3% | IGROV1 ovarian 73.6% | OVCAR-3 ovarian 61.1% | HS 578T breast 72.4% | NCI/ADR-RES ovarian 59.1% | T-47D breast 85.5%

CCCCC1CCc2cccc3c(SCC(=O)N(C)c4ccc(Cl)cc4)cc[n+]1c23 (stereo not given)
inactive: RPMI-8226 leukemia 110% | OVCAR-8 ovarian 113% | OVCAR-5 ovarian 116% | OVCAR-4 ovarian 107% | OVCAR-3 ovarian 108% | HS 578T breast 116% | NCI/ADR-RES ovarian 110% | T-47D breast 104%

O=C(NC(=S)Nc1cccc(NC(=S)NC(=O)c2ccccc2)c1)c1ccccc1
inactive: RPMI-8226 leukemia 80.9% | OVCAR-8 ovarian 31.6% | OVCAR-5 ovarian 116% | SK-OV-3 ovarian 44.1% | IGROV1 ovarian 69.1% | OVCAR-3 ovarian 65.1% | HS 578T breast 18.7% | NCI/ADR-RES ovarian 60.1% | T-47D breast 54.6%

O=C(Nc1ccccc1O)c1ccc(-c2ccc(Cl)cc2Cl)o1
inactive: RPMI-8226 leukemia 74.1% | OVCAR-8 ovarian 94.3% | OVCAR-5 ovarian 99.2% | SK-OV-3 ovarian 94.5% | IGROV1 ovarian 88.3% | OVCAR-3 ovarian 85.6% | HS 578T breast 93.8% | NCI/ADR-RES ovarian 90.3% | T-47D breast 77.2%

COc1cc(/C=C2\CN(C)C/C(=C\c3cc(CN4CCOCC4)c(O)c(OC)c3)C2=O)cc(CN2CCOCC2)c1O
inactive: RPMI-8226 leukemia 47.7% | OVCAR-8 ovarian 20.1% | OVCAR-5 ovarian 88.7% | OVCAR-4 ovarian 58.9% | OVCAR-3 ovarian 22.2% | HS 578T breast 83.1% | NCI/ADR-RES ovarian 94.7% | T-47D breast 84.5%

FC(F)(F)c1cccc(CNC2CCN(CCc3ccccc3)CC2)c1
inactive: OVCAR-8 ovarian 79.5% | OVCAR-5 ovarian 84.6% | SK-OV-3 ovarian 81.2% | IGROV1 ovarian 61.9% | OVCAR-3 ovarian 64.7% | HS 578T breast 88.1% | NCI/ADR-RES ovarian 65.2% | T-47D breast 86.7%
active: RPMI-8226 leukemia -10.3%

COc1ccc(Cn2cc(Cn3cc(C=C4C(=O)NC(=O)NC4=O)c4ccccc43)nn2)cc1
inactive: RPMI-8226 leukemia 83.8% | OVCAR-8 ovarian 87.6% | OVCAR-5 ovarian 71.7% | SK-OV-3 ovarian 75.3% | IGROV1 ovarian 94.3% | OVCAR-3 ovarian 88.9% | HS 578T breast 82.6% | NCI/ADR-RES ovarian 84.1% | T-47D breast 64.3%

c1ccc2cc3c(Nc4ccc(N5CCOCC5)cc4)ccnc3cc2c1
inactive: RPMI-8226 leukemia 60.1% | OVCAR-8 ovarian 94.3% | OVCAR-5 ovarian 97% | SK-OV-3 ovarian 107% | IGROV1 ovarian 89.5% | OVCAR-3 ovarian 96% | HS 578T breast 103% | NCI/ADR-RES ovarian 91.1% | T-47D breast 95.5%

COC(=O)c1c2c(c(C)[n+]([O-])c1C)C(=O)C(NCc1ccc(Br)cc1)=CC2=O
active: OVCAR-8 ovarian 4.52% | OVCAR-4 ovarian -27% | OVCAR-3 ovarian -21.5% | NCI/ADR-RES ovarian -3.23%
inactive: RPMI-8226 leukemia 47.6% | OVCAR-5 ovarian 69.1% | HS 578T breast 82.4% | T-47D breast 20.5%

O=C(/C=C/c1ccc(C(F)(F)F)cc1)c1ccc(Nc2nc(NCCO)nc(Nc3ccc(Cl)cc3)n2)cc1
active: RPMI-8226 leukemia 6.67%
inactive: OVCAR-8 ovarian 52.6% | OVCAR-5 ovarian 97.3% | OVCAR-4 ovarian 42.2% | OVCAR-3 ovarian 27.1% | HS 578T breast 72.4% | NCI/ADR-RES ovarian 78.7% | T-47D breast 24.2%

CCCCC1COc2cccc3c2N1C=C/C3=C\C(=O)N(C)c1ccccc1 (stereo not given)
inactive: OVCAR-8 ovarian 52.9% | OVCAR-5 ovarian 83.9% | OVCAR-4 ovarian 50.7% | HS 578T breast 78.4% | NCI/ADR-RES ovarian 86.4% | T-47D breast 41.6%
active: RPMI-8226 leukemia 7.39%

O=C(/C=C/c1ccccc1)c1ccc(Nc2nc(NCCO)nc(Nc3ccc(Cl)cc3)n2)cc1
active: RPMI-8226 leukemia 9.69%
inactive: OVCAR-8 ovarian 89.1% | OVCAR-5 ovarian 97.7% | OVCAR-4 ovarian 73.4% | IGROV1 ovarian 97.3% | NCI/ADR-RES ovarian 91.7% | T-47D breast 62.7%

CCN1C(=O)N(c2ccccc2)C2NN=c3s/c(=C4\C(=O)N(C(C)C)c5ccccc54)c(=O)n3C21 (stereo not given)
inactive: RPMI-8226 leukemia 32% | OVCAR-8 ovarian 31.6% | OVCAR-5 ovarian 45.3% | OVCAR-4 ovarian 45.8% | IGROV1 ovarian 28.5% | HS 578T breast 24.6% | NCI/ADR-RES ovarian 15.7% | T-47D breast 53.8%

CCCCN1CCN(c2ccc3nc(-c4ccc5nc(-c6ccc(OC)c(OC)c6)[nH]c5c4)[nH]c3c2)CC1
active: RPMI-8226 leukemia -19% | OVCAR-8 ovarian 3.24% | OVCAR-4 ovarian -46.1%
inactive: OVCAR-5 ovarian 13.7% | NCI/ADR-RES ovarian 91% | T-47D breast 17.6%

NC1(N2SC(S)=C3CCCC=C32)CCCCC1
inactive: RPMI-8226 leukemia 95.8% | OVCAR-8 ovarian 107% | OVCAR-5 ovarian 104% | SK-OV-3 ovarian 100% | IGROV1 ovarian 93.6% | OVCAR-3 ovarian 107% | HS 578T breast 103% | NCI/ADR-RES ovarian 104% | T-47D breast 84.5%
